The values that follow come from PubChem BioAssay (Tox21).

Several values for one entry are separate records, joined by “and”; a condition that tells them apart may be missing. Equal entries are not always repeated. Records with an inconclusive call do not appear. Activity calls are given as the source filed them. Unless noted, the call rests on the fitted dose curve; in most records, active means well fitted curve in the direction sought with a large enough effect in the repeat runs; inconclusive means weak or mixed curves; inactive means no such curve, though single readings can be large; an effect the other way counts as inactive or inconclusive.

A short description of test [1]: qHTS assay to identify small molecule antagonists of the glucocorticoid receptor (GR) signaling pathway - cell viability counter screen (AID 720693). Further: nearly all actives have a fitted effect of over 55% in size. For orientation: qHTS replaces the single test concentration by a dilution series.
Test [2] in a line: qHTS assay for identifying genotoxic compounds that show differential cytotoxicity against isogenic chicken DT40 cell lines with known DNA damage response pathways - wild type cell line (AID 743012). Further: nearly all actives have a fitted effect of over 60% in size. Further: potency means the concentration at half of the fitted maximal effect. In short, it runs like this:
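Viability of DNA repair-proficient chicken DT40 cells was assessed by CellTiter-Glo luminescence following 40 h compound exposure at 37 C/5% CO2.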

Test [3] is described as follows: qHTS assay for identifying genotoxic compounds that show differential cytotoxicity against isogenic chicken DT40 cell lines with known DNA damage response pathways - Rev3 mutant cell line (AID 743014). Further: nearly all actives have a fitted effect of over 55% in size. Further: potency means the concentration at half of the fitted maximal effect.
Test [4] in a line: qHTS assay for identifying genotoxic compounds that show differential cytotoxicity against isogenic chicken DT40 cell lines with known DNA damage response pathways - Rad54/Ku70 mutant cell line (AID 743015). Further: nearly all actives have a fitted effect of over 60% in size. Further: potency means the concentration at half of the fitted maximal effect.
Test [5] is described as follows: qHTS assay to identify small molecule antagonists of the androgen receptor (AR) signaling pathway - cell viability counter screen (AID 743033; further: nearly all actives have a fitted effect of over 45% in size).
A short description of test [6]: qHTS assay to identify small molecule antagonists of the androgen receptor (AR) signaling pathway using the MDA cell line - cell viability counter screen (AID 743041; further: nearly all actives have a fitted effect of over 45% in size). In a few lines: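 In this qHTS counter assay, fluorescence intensity after CellTiter-Fluor addition indicated viability of MDA-kb2 AR-luc cells given compounds and R1881 for 16 h at 37C.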
In test [7] the target is Androgen receptor (Homo sapiens) (UniProt P10275). The test is described as follows: qHTS assay to identify small molecule antagonists of the androgen receptor (AR) signaling pathway (AID 743035; active means well fitted inhibition curve with a large enough effect in the signal ratio in the repeat runs, not every such curve was filed as active; the % refers to the signal ratio). In short, it runs like this: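 Reporter HEK293 cells were exposed to compounds and R1881 overnight (16 h, 37C); beta-lactamase activity was then quantified by FRET fluorescence.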

The target is the same in test [8]. Put plainly: qHTS assay to identify small molecule agonists of the androgen receptor (AR) signaling pathway (AID 743036; active means well fitted activation curve with a large enough effect in the signal ratio in the repeat runs, with a control signal flat, not every such curve was filed as active; the % refers to the signal ratio). In short, it runs like this: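 Following a 4 h settling period, AR-UAS-bla HEK293 cells were dosed with compounds for 16 h at 37C. A 2 h room-temperature incubation with LiveBLAzer B/G FRET substrate preceded the fluorescence measurement.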

Test [9] shares this target. Put plainly: qHTS assay to identify small molecule agonists of the androgen receptor (AR) signaling pathway using the MDA cell line (AID 743040; further: nearly all actives have a fitted effect of over 20% in size). In a few lines: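 Cell-based luciferase reporter: MDA-kb2, MMTV promoter (AR + GR response elements). 16 h compound exposure at 37C; ONE-Glo, 30 min RT, luminescence.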
Test [10] has the same target. Put plainly: qHTS assay to identify small molecule antagonists of the androgen receptor (AR) signaling pathway using the MDA cell line (AID 743042; further: nearly all actives have a fitted effect of over 55% in size). In a few lines:
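MDA-kb2 cells (human breast carcinoma, stably carrying an MMTV-luciferase reporter responsive to AR and GR) were plated at 3,000 cells/well and preincubated 5 hr at 37C, then given compound plus R1881 agonist for 16 h. ONE-Glo luminescence was read.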

Chain of Androgen receptor (Homo sapiens) (P10275 whole entry, looked up): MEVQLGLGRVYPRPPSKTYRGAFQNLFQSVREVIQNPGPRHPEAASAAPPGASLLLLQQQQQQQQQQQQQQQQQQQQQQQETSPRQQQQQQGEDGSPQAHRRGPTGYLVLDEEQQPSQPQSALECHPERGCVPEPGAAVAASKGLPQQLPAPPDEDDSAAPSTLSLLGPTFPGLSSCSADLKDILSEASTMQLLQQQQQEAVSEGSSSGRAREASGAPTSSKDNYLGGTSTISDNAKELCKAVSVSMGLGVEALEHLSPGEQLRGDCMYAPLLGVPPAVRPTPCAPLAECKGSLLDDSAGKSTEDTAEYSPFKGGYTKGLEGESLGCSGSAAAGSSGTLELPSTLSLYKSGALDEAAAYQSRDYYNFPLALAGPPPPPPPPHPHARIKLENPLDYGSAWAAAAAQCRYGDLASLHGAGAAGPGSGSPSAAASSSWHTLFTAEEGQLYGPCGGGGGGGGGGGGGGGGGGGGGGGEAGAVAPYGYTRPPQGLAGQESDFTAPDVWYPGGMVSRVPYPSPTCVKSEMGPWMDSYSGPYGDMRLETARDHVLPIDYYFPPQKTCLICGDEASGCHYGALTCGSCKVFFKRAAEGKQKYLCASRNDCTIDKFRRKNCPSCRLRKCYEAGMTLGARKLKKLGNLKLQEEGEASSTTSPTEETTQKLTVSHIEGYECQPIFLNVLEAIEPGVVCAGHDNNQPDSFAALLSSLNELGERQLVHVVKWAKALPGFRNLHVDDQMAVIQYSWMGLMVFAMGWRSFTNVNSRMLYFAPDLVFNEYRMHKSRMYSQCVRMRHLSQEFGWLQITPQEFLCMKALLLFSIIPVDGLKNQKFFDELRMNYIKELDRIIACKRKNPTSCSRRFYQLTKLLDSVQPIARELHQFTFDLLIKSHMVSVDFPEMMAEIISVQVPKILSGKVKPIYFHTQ

As for `COP(=O)(OC)O/C(C)=C/C(=O)N(C)C`, the Potency entry in [1], in test [2], in [3], in [4], in test [5] and in [6] was “inactive” throughout.
With `BrCC1CO1` (stereo unspecified), the Potency result in [1], in test [2], in test [4], in [5] and in [6] was “inactive” each time. Further, the Potency in [3] was 61.4 µM (active).
Turning to `O=C(Cl)C(Cl)(Cl)Cl`, the Potency entry in [1], in test [2], in [3], in test [4], in [5] and in test [6] was “inactive” throughout.
With `Cc1ccc(Cl)c(O)c1`, the Potency entry in test [1], in test [2], in [3], in test [4], in [5] and in [6] was “inactive” in each case.
As for `O=C(O)C(Cl)Br` (stereo unspecified), the Potency entry in test [1], in test [2], in [3], in test [4], in test [5] and in [6] was “inactive” in each case.
On to `CCN(CCO)CCn1c(Cc2ccccc2)nc2c1c(=O)n(C)c(=O)n2C`, for which the Potency result in test [1], in [2], in test [3], in test [4], in test [5] and in test [6] was “inactive” throughout.
Turning to `C(COCC1CO1)OCC1CO1` (stereo unspecified), the Potency result in [1], in test [5] and in test [6] was “inactive” in each case. The results for the Potency in [2], in test [3] and in test [4] were 6.86 µM (active), 1.54 µM (active) and 8.63 µM (active), respectively.
Regarding `Oc1ccc2c3c1O[C@H]1[C@@H](O)C=C[C@H]4[C@@H](C2)NCC[C@@]341`, the Potency result in test [1], in test [2], in test [3], in [4], in test [5] and in test [6] was “inactive” each time.
For the compound `S=C=S`, the Potency result in [1], in [2], in [3], in test [4], in test [5] and in test [6] was “inactive” in each case.
In the case of `O=P(O)(O)CN(CP(=O)(O)O)CP(=O)(O)O`, the Potency result in [1], in test [2], in test [3], in test [4], in test [5] and in test [6] was “inactive” in each case.
`CCCN1CCC[C@@H]2Cc3nc(N)ncc3C[C@H]21`: the Potency entry in test [1], in test [2], in [3], in test [4], in test [5] and in test [6] was “inactive” each time.
As for `O=C(Cl)OCc1ccccc1`, the Potency entry in [1], in test [2], in [3], in test [4], in [5] and in test [6] was “inactive” throughout.
With `CCOC(=O)C(SP(=S)(OC)OC)c1ccccc1` (stereo unspecified), the Potency entry in [1], in test [2], in test [3], in [4], in test [5] and in test [6] was “inactive” each time.
On to `CC(C)[C@]12CC(=O)[C@H](C)[C@H]1C2`, for which the Potency result in test [1], in [2], in test [3], in test [4], in test [5] and in test [6] was “inactive” throughout.
For the compound `CCCCCCC(=O)CCCCCC/C=C/C[C@@H](O)[C@H](O)[C@@](N)(CO)C(=O)O`, the Potency entry in test [1], in test [5] and in test [6] was “inactive” in each case. The Potency was 23.7 nM (active) and 10.6 nM (active) in [2]; 21.1 nM (active) and 11.9 nM (active) in test [3]; 26.6 nM (active) and 13.3 nM (active) in test [4].
In the case of `C=C(Cl)CCl`, the Potency result in test [1], in test [2], in [3], in test [4], in test [5] and in [6] was “inactive” each time.
In the case of `CCC(C(N)=O)N1CCCC1=O` (stereo unspecified), the Potency entry in test [1], in [2], in test [3], in test [4], in [5] and in test [6] was “inactive” each time.
With `ClCCCCCCCl`, the Potency result in [1], in [2], in test [3], in test [4], in test [5] and in test [6] was “inactive” in each case.
As for `CCOc1cc(OP(=S)(OC)OC)nc(CC)n1`, the Potency entry in test [1], in test [2], in [3], in [4], in test [5] and in test [6] was “inactive” throughout.
Take `O=c1[nH]c2ccccc2o1`: the Potency entry in [1], in [2], in test [3], in test [4], in test [5] and in test [6] was “inactive” in each case.
As to `Cc1cccc2sc3nncn3c12`, the Potency result in test [1], in test [2], in test [3], in test [4], in test [5] and in test [6] was “inactive” each time.
In the case of `CN(C)C1CCCCC1`, the Potency result in test [1], in test [2], in test [3], in [4], in test [5] and in test [6] was “inactive” throughout.
Turning to `CC(C)(C)C(=O)Cl`, the Potency entry in test [1], in test [2], in [3], in test [4], in [5] and in test [6] was “inactive” in each case.
`O=C(O)CBr`: the Potency entry in test [1], in test [2], in test [3], in test [4], in [5] and in test [6] was “inactive” each time.
Take `CC(C)NCC(O)c1ccc([N+](=O)[O-])cc1` (stereo unspecified): the Potency result in test [1], in test [2], in [3], in [4], in test [5] and in [6] was “inactive” in each case.
`CCCN1CCC[C@@H]2Cc3[nH]ncc3C[C@H]21`: the Potency result in test [1], in [2], in test [3], in test [4], in test [5] and in [6] was “inactive” throughout.
On to `C/C=C/CC#N`, for which the Potency entry in [1], in [2], in [3], in [4], in [5] and in test [6] was “inactive” each time.
Take `N#CN=C1SCCN1Cc1ccc(Cl)nc1`: the Potency result in test [1], in test [2], in test [3], in test [5] and in [6] was “inactive” throughout.
Take `CNC(=O)O/N=C(/CSC)C(C)(C)C`: the Potency entry in test [1], in test [2], in [4], in test [5], in [7] and in [6] was “inactive” in each case. In [10], the Potency entry was “inactive”. In addition, the result in test [8] and in test [9] was inactive.
As to `Cc1ccc2c(c1)C1CN(C)CCC1N2` (stereo unspecified), the Potency entry in test [1], in test [2], in test [4] and in test [5] was “inactive” each time.
Regarding `CC(C)c1ccc(O)cc1`, the Potency result in test [1], in test [2], in test [3], in [5] and in test [6] was “inactive” each time.
Turning to `C=C1C[C@@H]2[C@H](CC[C@]3(C)C(=O)CC[C@@H]23)[C@@]2(C)C=CC(=O)C=C12`, the Potency result in test [1] and in [6] was “inactive” in each case. For the same compound, the Potency in test [2] was 7.5 µM (active); in [3], 11.9 µM (active); in test [4], 13.3 µM (active).
On to `[O-][Br+2]([O-])O`, for which the Potency result in test [1], in test [2], in [4], in test [5] and in test [10] was “inactive” throughout. Also, the outcome in test [9] was inactive.
